Results on 40 compounds are retold here after PubChem BioAssay (NCATS).

“And” between values parts separate entries of the source, which are not always exact repeats. Identical values can stand only once. Records with an inconclusive call do not appear. Values without a mark were called inactive. The source made the active and inactive calls. Calls follow the shape of the dose curve; as a rule, active = well fitted cell-killing curve with a large enough effect; inconclusive = small, poorly fitted or top-dose-only effect, or effect the other way; inactive = no such curve, though single readings can be large or run the other way.
Potency is read from the fitted curve at half-maximal effect.

The assay can be described thus: Viability qHTS for spleen associated tyrosine kinase inhibitor (SYKi) naive MV4-11 cells (AID 1963823). Also: nearly all actives have a fitted effect of over 40% in size. As to conditions: MV4-11 AML viability, CellTiter-Glo luminescence, 72 h; series mostly up to 45 µM. From the text:
Department of Medicine, Hematology/Oncology
University Hospital Frankfurt, Germany.
Trials have shown promising clinical activity of the selective SYK inhibitor entospletinib in patients with high expressing HOXA9/MEIS1 acute leukemias. As the development of resistance mechanisms is a common problem in the use of targeted drugs, we performed a chemical library screen to identify drug sensitivities in SYK inhibitor resistant AML cells. […] Glucocorticoids are potent immunosuppressants which work in part by inhibiting the transcription of cytokine genes.
Described herein is a viability screen to look for activity in the SYK inhibitor naive cell line against four NCATS compound libraries (MIPE 5.0, NPC, NPACT, and Kinase) totaling 11372 compounds. Active hits were reacquired for confirmation and further secondary assay testing.
SEQUENCE No. (e.g., 1, 2, 3, etc.); […] (e.g., Cells, Incubation, Reagent, etc.); VALUE; DESCRIPTION.
1; Media; 2uL; white, solid-bottom Corning assay plate.
2; Compounds; 23nL; Echo acoustic dispenser.
3; Cell; 5uL; 500 cells per well.
4: Incubation; 72hr; 37 C, 5% CO2, 95% humidity.
5; Reagent; 3uL; CellTiter-Glo reagent (Promega).
6; Incubation; 10min; room temperature.
7; Detection; Luminescence; ViewLux plate reader (PerkinElmer).
NOTES (numbers refer to Sequence numbers above
1. Quantitative high-throughput screening (qHTS) of small molecule compounds was conducted on naive SYKi MV4-11 cell line.
2. Twenty-three nanoliter of small molecule compounds were added to each assay plates using the Echo acoustic dispenser (Beckman Coulter).
3. Cells were seeded into the assay plates at a final density of 500 cells in 5uL of media per well using the Multi-drop Combi dispenser.
4. Plates were covered with stainless steel gasketed lids and incubated for 72 hours at standard cell culture conditions.
5. Viability was assessed by adding 3uL of CellTiter-Glo detection reagent (Promega).
6. Plates were covered with gasket lids and incubated for 10 minutes at room temperature.
7. Luminescence was measured on a ViewLux plate reader (PerkinElmer).
Regarding `Cc1ccccc1NC(=O)Nc1ccc(CC(=O)N(C)[C@@H](CC(C)C)C(=O)NCC[C@H](NC(=O)[C@@H]2CCCN2S(=O)(=O)c2cc(Cl)cc(Cl)c2)C(=O)O)cc1`, the Potency result is “inactive”. Still for that read-out and setting: the value for `NCCCC[C@H](NC(=O)[C@@H](NC(=O)[C@H](Cc1c[nH]c2ccccc12)NC(=O)[C@H](CCCCN)NC(=O)[C@H](CCCCN)NC(=O)[C@H](Cc1c[nH]c2ccccc12)NC(=O)[C@H](Cc1c[nH]c2ccccc12)NC(=O)[C@H](CCCCN)NC(=O)[C@@H](N)CCCCN)C(c1ccccc1)c1ccccc1)C(N)=O` was 8.33 µM (active); that for `Cc1cccc(-c2[nH]c(CNc3ccccc3F)nc2-c2ccc3ncnn3c2)n1` was 13 µM (active). As to `COc1cc(NS(=O)(=O)c2ccc(N)cc2)nc(C)n1`, the Potency entry was “inactive”. For the compound `O=C1CC2(CCCC2)CC(=O)N1CCCCN1CCN(c2ncccn2)CC1`, the Potency is 9.44 µM (active). On the same count and under the same terms, the value for `O=C(O)Cn1c(C(=O)Nc2nc(-c3ccccc3Cl)cs2)cc2ccccc21` was “inactive”. On the same count and under the same terms, next, `CCN1CCCC1=O`: “inactive”; `CCCCCCCCCCCCCCCC[N+](C)(C)CC`: 0.299 µM (active); `c1cc(OCCCN2CCCCC2)ccc1CN1CCCCC1`: “inactive”. The same measure, in the same setting: the value for `Cc1cc(C2CCCCC2)n(O)c(=O)c1` was 2.31 µM (active) and 4.68 µM (active); that for `COc1cc2occc2c(O[C@@H]2O[C@H](CO)[C@@H](O)[C@H](O)[C@H]2O)c1CCC(=O)O` was “inactive”; that for `C[C@H](CCC(=O)O)[C@H]1CC[C@H]2[C@@H]3[C@H](O)C[C@@H]4C[C@H](O)CC[C@]4(C)[C@H]3CC[C@]12C` was “inactive”. For `O=C1CC[C@H](C(=O)N2CCCCC2)N1`, the Potency result was “inactive”. On the same count and under the same terms, the value for `CCCCOC(=O)NS(=O)(=O)c1sc(CC(C)C)cc1-c1ccc(Cn2ccnc2)cc1` was 14.8 µM (active); that for `CCOc1ccn(-c2ccc(F)cc2)c(=O)c1C(=O)Nc1ccc(Oc2ccnc(N)c2Cl)c(F)c1` was 366 nM (active) and 525 nM (active); that for `Oc1ccc(C(O)CNCCCCCCNCC(O)c2ccc(O)c(O)c2)cc1O` (stereo not given) was “inactive”. Still for that read-out and setting: the value for `CC1=C(/C=C/C(C)=C/C=C/C(C)=C/C(=O)O)C(C)(C)CCC1` was 668 nM (active) and 132 nM (active). As to `C[C@]12CCC3[C@@H](CC[C@H]4NC(=O)C=C[C@]34C)[C@@H]1CC[C@@H]2C(=O)Nc1cc(C(F)(F)F)ccc1C(F)(F)F` (stereo not given in full), the Potency is 10.5 µM (active). Take `CC(=O)O[C@H]1CC[C@@]2(CI)C(=CC[C@@H]3[C@@H]2CC[C@]2(C)[C@@H]([C@H](C)CCCC(C)C)CC[C@@H]32)C1`: the viability (% of control) was 88.4% [at 9.25 µM].

For `CCC1=C(C)C(=O)C(C)CC12C(=O)CCC2C(=O)O` (stereo not given), the Potency result was “inactive”. As for `C[C@@H]1C(=O)OC2[C@H](O)[C@]34[C@H]5C[C@@H](C(C)(C)C)[C@]36[C@@H](OC(=O)[C@@H]6O)O[C@@]4(C(=O)O5)[C@]21O` (stereo not given in full), the Potency result is “inactive”.

Regarding `COC1CC(O[C@H]2CC[C@@]3(C)C(=CC[C@]4(O)C3[C@H](OC(C)=O)[C@@H](OC(=O)c3ccccc3)[C@]3(C)[C@@H](C(C)=O)CC[C@@]34O)C2)OC(C)C1OC1CC(OC)C(OC2CC(OC)C(OC3OC(C)C(OC4OC(CO)C(O)C(O)C4O)C(OC)C3O)C(C)O2)C(C)O1` (stereo not given in full), the viability (% of control) is 74.5% [at 9.25 µM]. As for `COc1c(Cl)cc2c([nH]c3cnccc32)c1NC(=O)c1cccnc1C`, the Potency was 20.9 µM (active). In the case of `CC(C(=O)O)c1ccc(/C=C2\CCCCC2=O)cc1` (stereo not given), the Potency result was “inactive”.

`COCC(=O)O[C@]1(CCN(C)CCCc2nc3ccccc3[nH]2)CCc2cc(F)ccc2[C@@H]1C(C)C`: the Potency was 21.1 µM (active). Still for that read-out and setting: the value for `N=C1CCCN1Cc1[nH]c(=O)[nH]c(=O)c1Cl` was “inactive”. In the case of `CNC(=O)[C@@H](NC(=O)[C@H](CC(C)C)[C@H](O)C(=O)NO)C(C)(C)C`, the Potency was 13.2 µM (active). Take `OCCNC1CCCc2c1[nH]c1ccc(-c3ccccc3)cc21` (stereo not given): the Potency was 8.33 µM (active). Consider `CNC(=O)c1cc(Oc2ccc(NC(=O)c3cccc(C(F)(F)F)c3)cc2)ccn1`, for which the Potency was 11.6 µM (active). `O=C1c2ccccc2C(=O)C1c1ccc(Br)cc1`: the Potency entry was “inactive”. Turning to `C=C(C)C1CCC2(C(=O)OC3OC(COC4OC(CO)C(O)C(O)C4O)C(OC4OC(C)C(O)C(O)C4O)C(O)C3O)CCC3(C(=O)O)C(CCC4C5(C)CCC(=O)C(C)(C)C5CCC43C)C12` (stereo not given), the viability (% of control) is 84.8% [at 9.25 µM].

Consider `CC(=O)OC1C(O)CC(O[C@@H]2O[C@H](CO)[C@@H](O)[C@H](O)[C@H]2O)C2CCC3C(=O)OC(c4ccoc4)CC3(C)C21` (stereo not given in full), for which the Potency result was “inactive”.

As for `CN(C)CC1CCn2c(c(C3=C(c4cn(C)c5ccccc45)C(=O)NC3=O)c3ccccc32)C1` (stereo not given), the Potency is 1.46 µM (active). As for `CC1=C(CO)C(=O)O[C@@H]([C@@H](C)[C@H]2CC[C@H]3[C@@H]4C[C@H]5O[C@]56[C@@H](O)C=CC(=O)[C@]6(C)[C@H]4CC[C@]23C)C1`, the Potency was 0.296 µM (active). Turning to `C=C1C(=O)O[C@H]2C[C@H](C)C(/C=C/C(C)=O)=CC[C@H]12`, the Potency is 1.18 µM (active). The same measure, in the same setting: next, `CC1NC(=O)C(Cc2c[nH]c3ccccc23)NC1=O` (stereo not given): “inactive”; `O=C(CCCCCCC(=O)Nc1ccccc1)NO`: 1.64 µM (active) and 1.48 µM (active). The same measure, in the same setting: the value for `CC(C)(CO)[C@@H](O)C(=O)NCCCO` was “inactive”. In the case of `CN1CCN(C2CCN(C(=O)Nc3cc(Oc4ccc(NC(=O)C5(C(=O)Nc6ccc(F)cc6)CC5)c(F)c4)ccn3)CC2)CC1`, the Potency was 65.1 nM (active) and 93.4 nM (active).

Turning to `CN(C)Cc1cccc(N=C(c2ccccc2)c2c(O)[nH]c3cc(C(N)=O)ccc23)c1`, the Potency was 0.468 µM (active).
